Hits are enriched below; roughly 10% of the tested compounds scored in any of these assays.
PNC inhibitor: High Content Assay for Compounds that inhibit the Assembly of the Perinucleolar Compartment. PC3M PTB-GFP, PNC prevalence imaging, 16 h; hits give low values. activity change (PNC), negative = inhibition, % at 10 µM. 140,000 compounds, 3.1% hits. AID 2417, 2010;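 active means readout at or below -70, meaning at least 70% loss of cells showing the perinucleolar compartment, a nuclear body marking cancer cells; inconclusive means readout between -30 and a set limit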
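Read-out is percentage of cells bearing a perinucleolar compartment, from automated 20x imaging of fixed, Hoechst-stained PC3M PTB-GFP cells. Cells were seeded 4 h, then exposed 16 h to compound (23 nl of library stock) in duplicate plates.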
GLA inh pH 4.5: qHTS Assay for Inhibitors of Human alpha-Galactosidase at pH 4.5; Alpha-galactosidase A (Homo sapiens), P06280; purified enzyme, 4-MU-alpha-Gal fluorescence, pH 4.5; activity change, negative = inhibition, % at 105 µM; 230,000 tested, under 10 active; AID 1467, 2008
HPGD inh: qHTS Assay for Inhibitors of HPGD (15-Hydroxyprostaglandin Dehydrogenase); 15-hydroxyprostaglandin dehydrogenase [NAD(+)] (Homo sapiens), P15428; purified HPGD, NADH fluorescence kinetic, PGE2 substrate; Potency, µM, usual class: inhibitors; 150,000 compounds, 4.3% hits; active means well fitted inhibition curve with a large enough effect, not every such curve was filed as active; inconclusive means small, poorly fitted or top-dose-only effect, or another doubt; inactive means no such curve, though single readings can be large or run the other way
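20 nM HPGD preincubated 15 min at room temperature with compound in 50 mM Tris-HCl pH 8, 0.01% Tween 20. Started with 1 mM NAD+ and 30 uM prostaglandin E2; NADH fluorescence (360/450 nm) read 5 times over 30-s intervals, last minus first.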
12-hLO inh: qHTS Assay for Inhibitors of 12-hLO (12-human lipoxygenase); Polyunsaturated fatty acid lipoxygenase ALOX12 (Homo sapiens), P18054; purified 12-hLO, xylenol orange hydroperoxide absorbance; Potency, µM (series often up to 57.1 µM), most hits filed as inhibitors; 150,000 compounds, 0.12% hits; AID 1452, 2008; further: nearly all actives have a fitted effect of over 55% in size
Target sequence (P18054 whole entry, looked up): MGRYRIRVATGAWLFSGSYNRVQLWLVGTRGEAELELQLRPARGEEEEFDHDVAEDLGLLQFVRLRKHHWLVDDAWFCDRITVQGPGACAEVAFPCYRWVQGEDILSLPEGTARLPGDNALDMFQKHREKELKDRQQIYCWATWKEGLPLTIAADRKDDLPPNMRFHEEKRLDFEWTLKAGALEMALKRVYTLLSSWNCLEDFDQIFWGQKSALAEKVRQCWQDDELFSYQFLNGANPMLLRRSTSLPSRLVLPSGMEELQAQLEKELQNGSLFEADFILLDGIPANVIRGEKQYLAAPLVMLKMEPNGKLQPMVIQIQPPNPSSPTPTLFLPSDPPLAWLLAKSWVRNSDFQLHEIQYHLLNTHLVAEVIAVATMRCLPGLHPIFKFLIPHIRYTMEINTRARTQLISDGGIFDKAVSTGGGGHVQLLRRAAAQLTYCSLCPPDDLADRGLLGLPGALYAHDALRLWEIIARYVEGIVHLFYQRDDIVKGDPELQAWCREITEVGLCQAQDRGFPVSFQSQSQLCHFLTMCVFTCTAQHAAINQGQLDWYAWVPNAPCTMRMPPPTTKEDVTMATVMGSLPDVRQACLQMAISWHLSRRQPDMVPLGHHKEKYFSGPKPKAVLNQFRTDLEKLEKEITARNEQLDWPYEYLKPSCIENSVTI
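Purified human 12hLO (150 nM), preincubated 15 min with compound, then 40 uM arachidonic acid for 30 min, room temperature, Hepes pH 7.0 with 0.01% Triton X-100. Hydroperoxide detected by ferrous iron/xylenol orange; 573/405 nm absorbance ratio gives reaction progress.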
ALDH1A1 inh: qHTS Assay for Inhibitors of Aldehyde Dehydrogenase 1 (ALDH1A1). Aldehyde dehydrogenase 1A1 (Homo sapiens), P00352. Purified ALDH1A1, NADH fluorescence, propionaldehyde substrate. Potency, µM (highest dose often 75.3 µM), hits mostly inhibitors. 220,000 compounds, 7.3% hits; active means well fitted inhibition curve with a large enough effect, not every such curve was filed as active; inconclusive means small, poorly fitted or top-dose-only effect, or another doubt; inactive means no such curve, though single readings can be large or run the other way
aGal spleen mod: qHTS Assay for Inhibitors and Activators of Human alpha-Galactosidase From Spleen Homogenate. human spleen homogenate, 4MU-alpha-Gal fluorescence, 40 min. Potency, µM (doses to about 80 µM), most hits filed as inhibitors. 240,000 compounds, 0.008% hits. AID 2107, 2009
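Fluorogenic readout (Ex 365/Em 440 nm) of 4-methylumbelliferone released from 1 mM 4-MU-alpha-galactoside by spleen homogenate, 40 min at 37C, pH 5.0. Data normalized to no-enzyme and enzyme controls; Hill-equation AC50 from compound titrations.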
Large screens that a line does not name were inactive. Unless noted, the call rests on the fitted dose curve; in most records, active means well fitted curve in the direction sought with a large enough effect; inconclusive means small, poorly fitted or top-dose-only effect, or another doubt; inactive means no such curve, though single readings can be large; an effect the other way counts as inactive or inconclusive.

CN(Cc1ccccc1)Cc1nc2c(c(=O)n(C)c(=O)n2C)n1Cc1ccc(Cl)cc1	ALDH1A1 inh inconclusive
CCOc1ccc(-c2nc(=S)[nH][nH]2)cc1	HPGD inh inconclusive, ALDH1A1 inh 25µM
CCOC(=O)C1=C(c2ccccc2)OC(N)=C(C#N)C1c1ccc(Cl)s1 (configuration not stated)	ALDH1A1 inh 1.8µM
O=C1c2c(O)cc(O)cc2O[C@H](c2ccc(O)c(O)c2)[C@H]1O	none (no result: PNC inhibitor, HPGD inh, 12-hLO inh, ALDH1A1 inh)
CC1=NNC(=O)C1CCC(=O)N/N=C/C(Br)=C/c1ccccc1 (configuration not stated)	PNC inhibitor -115, ALDH1A1 inh inconclusive (no result: HPGD inh)
COc1cc2c3c(c1)C1(C(=O)N3C(C)(C)C=C2C)C(C#N)=C(N)Oc2cc(O)ccc21 (configuration not stated)	PNC inhibitor inconclusive
CSC1=C(C#N)C(c2ccccc2)C(C(C)=O)=C(C)N1 (configuration not stated)	none (no result: PNC inhibitor, HPGD inh, 12-hLO inh)
C=CCOC(=O)c1cc(-c2ccc(/C=C3\C(=O)NC(=O)C(C#N)=C3C)o2)ccc1Cl	PNC inhibitor inconclusive, HPGD inh 16µM, ALDH1A1 inh 10µM
COc1ccccc1C(=O)NC(=S)Nc1ccc(N2CCCC2)cc1	none
Nc1cc(=O)[nH]c(SCc2csc(-c3ccccc3)n2)n1	none
O=C(O)c1ccccc1/C=N/N1CCN(C2c3ccccc3-c3ccccc32)CC1	none (no result: PNC inhibitor, HPGD inh, 12-hLO inh)
Oc1ccc2c(c1)OCO2	none (no result: PNC inhibitor, GLA inh pH 4.5)
Cc1ccc(NC(=O)CC(O)(C(F)(F)F)C(F)(F)F)c(Br)c1	PNC inhibitor inconclusive
O=C(CN1CCN(c2ccccc2O)CC1)Nc1cc([N+](=O)[O-])ccc1Cl	ALDH1A1 inh 22µM (no result: PNC inhibitor, HPGD inh, 12-hLO inh)
C=C1C2c3ccccc3C(CC2(C)O[Si](C)(C)C)N1C(=O)OC (configuration not stated)	none (no result: PNC inhibitor)
Cc1ccc(N2C(=O)C3ON(c4ccccc4)C(c4ccncc4)C3C2=O)cc1 (configuration not stated)	ALDH1A1 inh 2.51µM
O=C(Nc1cc(Cl)cc(Cl)c1)N1CCCC1	none (no result: PNC inhibitor, HPGD inh, 12-hLO inh, ALDH1A1 inh)
O=C(O/N=C\c1ccc(N2CCCCC2)c([N+](=O)[O-])c1)c1c(F)cccc1F	ALDH1A1 inh 18µM
COc1ccc(OC)c2c1C(=O)c1ccccc1C2=O	ALDH1A1 inh 7.9µM
CSC(=NC#N)N1CCN(c2ccc([N+](=O)[O-])cc2)CC1	ALDH1A1 inh 17.8µM (no result: PNC inhibitor, HPGD inh, 12-hLO inh)
COc1cc2[nH]c(=S)nc(NCc3cccs3)c2cc1OC	ALDH1A1 inh 11.2µM (no result: PNC inhibitor, HPGD inh, 12-hLO inh)
Cc1ccc(NCc2nnc(SCC(=O)c3ccccc3)o2)c(C)c1	none
O=C(OCc1ccccc1)c1cn(-c2ccccc2)nc1-c1ccncc1	HPGD inh inconclusive, ALDH1A1 inh 20µM
CC(CSc1nc2ccccc2s1)Cn1c(N2CCCC2)nc2c1c(=O)[nH]c(=O)n2C (configuration not stated)	HPGD inh 22µM
CCC(=O)Nc1ccc2c(c1)C(=O)c1ccccc1C2=O	ALDH1A1 inh 7.94µM
Cc1ccc(-c2c(C(=O)NNC(=S)NCC3CCCO3)csc2C)cc1 (configuration not stated)	none (no result: PNC inhibitor, HPGD inh, 12-hLO inh)
Cn1c(Sc2ccc(C(=O)O)cc2[N+](=O)[O-])nnc1-c1ccccc1	none (no result: PNC inhibitor, HPGD inh, 12-hLO inh)
COC(=O)c1cccnc1	ALDH1A1 inh inconclusive (no result: PNC inhibitor)
Cc1ccc(-n2c(N)c(C(=O)N3CCN(C)CC3)sc2=S)cc1	PNC inhibitor inconclusive, HPGD inh 11µM, ALDH1A1 inh 22µM
COCCNC(=S)Nc1ccc(N2CCCCC2)cc1	ALDH1A1 inh 8.9µM (no result: PNC inhibitor, HPGD inh, 12-hLO inh)
CCOC(=O)CN(C)C(=O)C1CC(CO[Si](C)(C)C(C)(C)C)=CN1C(=O)OC(C)(C)C (configuration not stated)	none (no result: PNC inhibitor, GLA inh pH 4.5, HPGD inh, 12-hLO inh, ALDH1A1 inh)
O=C(O/N=C\c1ccc(N2CCCCC2)c([N+](=O)[O-])c1)c1cccc(Cl)c1	ALDH1A1 inh inconclusive

Screening results as filed in PubChem BioAssay.
